Outcome and AC50 data for 40 compounds are collected here from PubChem BioAssay (EPA / NIEHS).

Inconclusive results are not listed. Active and inactive are the calls of the source. How the source made its calls: active means hit-call score of the fitted dose curve at least 0.9, where 1 is the maximum; inconclusive means response in the unintended direction; inactive means score below 0.9.

As usually defined, the AC50 is the concentration at which the activity in the assay is half-maximal.

Read-out in the experiment: alkyl and aryl transferase (GSTA2), GSTA2 (gene 2939)
As to the kind of experiment: CLD_GSTA2_48hr: CellzDirect (CLD) Gene Expression Assay for alkyl and aryl transferase (GSTA2) at 48 hours (AID 2283708). The procedure:
CLD_48hr is a cell-based, multiplexed-readout assay that uses hepatocyte, a human liver primary cell, with measurements taken at 48 hours after chemical dosing in a 96-well plate.CLD_GSTA2_48hr is one of 16 assay component(s) measured or calculated from the CLD_48hr assay. It is designed to make measurements of mRNA induction, a form of inducible reporter, as detected with chemiluminescence signals by Quantitative Nuclease Protection Assay (qNPA) technology.Data from the assay component CLD_GSTA2_48hr was analyzed at the endpoint, CLD_GSTA2_48hr, in the positive analysis fitting direction relative to DMSO as the negative control and baseline of activity. Using a type of inducible reporter, gain-of-signal activity can be used to understand changes in the reporter gene as they relate to the gene GSTA2. Furthermore, this assay endpoint can be referred to as a primary readout. To generalize the intended target to other relatable targets, this assay endpoint is annotated to the transferase intended target family, where subfamily is alkyl and aryl transferase.
Human hepatocyte cultures were treated daily for two consecutive days with fresh dosing solutions containing appropriate concentrations of the 320 ToxCast chemicals (chemical identities were blinded to CellzDirect and other ToxCast collaborators), vehicle control (0.2% DMSO), and positive control inducers as summarized in Table 1. […] These replicate data, coupled with internal replicates designed within the blinded ToxCast chemical library, provided additional data to evaluate interindividual differences between hepatocyte preparations and their potential impact on chemical profiles.Cell morphology and integrity were evaluated using phase-contrast microscopy as an indicator of hepatocyte cell health (Tyson & Green, 1987). Cultures for each treatment group (i.e., media, vehicle [0.2% DMSO], positive control inducers [multiple concentrations], and the ToxCast chemicals [multiple concentrations]) were observed and cell morphology was assessed relative to vehicle control cultures at each harvest time point (0, 6, 24, or 48 h). […] Images were evaluated at the conclusion of the study to assess changes in cell integrity and account for the effects of chemical exposure on uncharacteristic changes in concentration-dependent gene expression profiles. The results from these determinations of apparent cytotoxicity were annotated (yes/no) alongside the corresponding qNPA data for reference.At the conclusion of each treatment period, hepatocyte cultures (96-well) were washed with 1 volume of HBSS, lysed by addition of 25 ul ArrayPlate lysis buffer (HTG, Tucson, AZ), and 70 ul/well of Denaturation Oil, denatured by incubation at 95C for 10 min, and frozen at approximately -70C until analysis by nuclease protection assay (qNPA) (Roberts et al., 2007). For qNPA analysis, cell lysates were thawed at 50C for approximately 30 min, qNPA probes were added, and samples were incubated at 95C for 10 min to begin the detection process by denaturing the target RNA, dissociating the duplexes and secondary structure hybridization. At the conclusion of the hybridization period, S1 nuclease reagent was added to each sample to digest all nonprotected nucleotides at 50C for 60-90 min. At the conclusion of the S1 nuclease digestions, all reactions were stopped by transfer of all the samples to fresh plates containing stop solution and incubated at 95C for 15 min to deactivate the enzyme, dissociate the mRNA/ DNA probe heterodimers, and hydrolyze the resulting single stranded mRNA, leaving a stoichiometric amount of single-stranded DNA nuclease protection probe, unmodified in sequence, as the only intact oligonucleotide left in the sample. Neutralization solution was subsequently applied to cooled (room temperature) plates, and samples were transferred to ArrayPlates for overnight incubations at 50Cto allow probes to be captured onto programmed locations on the ArrayPlates. […]
With `CCOP(=O)(OCC)Oc1cc(C)nc(C(C)C)n1`, the compound was called inactive. With `CCCCOC(=O)c1ccccc1C(=O)O`, the outcome was inactive. For the compound `CCCOc1nn(C(=O)NS(=O)(=O)c2ccccc2C(=O)OC)c(=O)n1C`, the call was inactive. Same read-out and setting: for `CCOP(=S)(OCC)SCCSCC` the value was “inactive”. Consider `CC1=NNC(=O)N(/N=C/c2cccnc2)C1`, for which the result was inactive.

On to `CN(C)[C@@H]1C(=O)C(C(N)=O)=C(O)[C@@]2(O)C(=O)C3=C(O)c4c(O)cccc4[C@@](C)(O)[C@H]3[C@H](O)[C@@H]12`, for which the call was inactive. For the compound `CCc1cccc(CC)c1N(COC)C(=O)CCl`, the AC50 is 32.1 µM (active). For `CCOP(=S)(Oc1cnc(C(C)(C)C)nc1)OC(C)C` (stereo not given), the AC50 was 20 µM (active). In the case of `CNC(=O)ON=C(SC)C(=O)N(C)C`, the outcome was inactive. As for `COP(=O)(OC)C(O)C(Cl)(Cl)Cl` (stereo not given), the call was inactive. For the compound `N#CSCSC#N`, the compound was classed as inactive.

As for `Cc1cc(C2CC2)nc(Nc2ccccc2)n1`, the outcome was inactive.

With `COc1cccc(C(=O)NN(C(=O)c2cc(C)cc(C)c2)C(C)(C)C)c1C`, the compound was called inactive.

For `C#CC(C)(C)NC(=O)c1cc(Cl)cc(Cl)c1`, the call was inactive. With `CCOP(=S)(OCC)Oc1cc(C)nc(C(C)C)n1`, the compound was called inactive. Turning to `CN(C)NC(=O)CCC(=O)O`, the compound was classed as inactive. As to `COP(=O)(OC)OC(Br)C(Cl)(Cl)Br` (stereo not given), the outcome was inactive. Regarding `CC(=NC#N)N(C)Cc1ccc(Cl)nc1`, the call was inactive. Regarding `O=[N+]([O-])c1cc(C(F)(F)F)c(Cl)c([N+](=O)[O-])c1Nc1ncc(C(F)(F)F)cc1Cl`, the outcome was inactive.

As to `FC(F)C(F)(F)OCC(Cn1cncn1)c1ccc(Cl)cc1Cl` (stereo not given), the compound was called inactive. Turning to `CCOP(=O)(SC(C)CC)N1CCSC1=O` (stereo not given), the compound was classed as inactive. `CC(C)N(C(=O)SCC(Cl)=C(Cl)Cl)C(C)C`: the outcome was inactive.

With `CCCCN(CC)c1c([N+](=O)[O-])cc(C(F)(F)F)cc1[N+](=O)[O-]`, the compound was called inactive. For the compound `CC1(C(=O)Nc2ccc(O)c(Cl)c2Cl)CCCCC1`, the compound was classed as inactive. For `Nc1c(Cl)cc([N+](=O)[O-])cc1Cl`, the outcome was inactive. As for `S=C1NCCN1`, the compound was called inactive.

As to `CCOC(=O)CC(SP(=O)(OC)OC)C(=O)OCC` (stereo not given), the compound was classed as inactive. On to `COc1cc(OC)nc(Sc2cccc(Cl)c2C(=O)O)n1`, for which the outcome was inactive. As for `C=C(C)[C@H]1Cc2c(ccc3c2O[C@@H]2COc4cc(OC)c(OC)cc4[C@@H]2C3=O)O1`, the AC50 is 0.66 µM (active). Regarding `CCOP(=S)(OCC)Oc1ccc2c(C)c(Cl)c(=O)oc2c1`, the compound was classed as inactive. Regarding `CCOP(=S)(OCC)OC(Cl)C(Cl)(Cl)Cl` (stereo not given), the outcome was inactive. For the compound `COc1ccc(C(=CC(=O)N2CCOCC2)c2ccc(Cl)cc2)cc1OC`, the concentration at half-maximal activity (AC50) is 32.2 µM (active). Consider `Nc1nc(N)nc(NC2CC2)n1`, for which the compound was called inactive. Take `CCCOCC(=Nc1ccc(Cl)cc1C(F)(F)F)n1ccnc1`: the AC50 is 20 µM (active). As for `CSc1nc(NC(C)C)nc(NC(C)C)n1`, the compound was classed as inactive.

Turning to `COP(=O)(NC(C)=O)SC` (stereo not given), the call was inactive. As to `CCc1cccc(C)c1N(C(=O)CCl)C(C)COC` (stereo not given), the outcome was inactive. Turning to `CCCCOC(=O)[C@@H](C)Oc1ccc(Oc2ccc(C#N)cc2F)cc1`, the compound was classed as inactive.

`CCC(=NOC/C=C/Cl)C1=C(O)CC(C2CCOCC2)CC1=O` (stereo not given): the result was inactive. In the case of `CC(C)[C@H](C(=O)O[C@H](C#N)c1cccc(Oc2ccccc2)c1)c1ccc(Cl)cc1`, the call was inactive.
